Source: PubChem (National Center for Advancing Translational Sciences (NCATS))
D2 ag-1 = Beta-Arrestin HTS for Positive Allosteric Modulators of the Human D2 Dopamine Receptor: Agonists. 360,000 compounds, 0.084% hits. DiscoveRx PathHunter D2 beta-arrestin, luminescence, 90 min; 100% = 57 uM dopamine signal. D(2) dopamine receptor (Homo sapiens), P14416. AID 624465, 2012. activation, % (concentration not given with the values); in the data active = activation above about 40%; inconclusive = between about 15% and that limit
Target sequence (P14416 whole entry, looked up): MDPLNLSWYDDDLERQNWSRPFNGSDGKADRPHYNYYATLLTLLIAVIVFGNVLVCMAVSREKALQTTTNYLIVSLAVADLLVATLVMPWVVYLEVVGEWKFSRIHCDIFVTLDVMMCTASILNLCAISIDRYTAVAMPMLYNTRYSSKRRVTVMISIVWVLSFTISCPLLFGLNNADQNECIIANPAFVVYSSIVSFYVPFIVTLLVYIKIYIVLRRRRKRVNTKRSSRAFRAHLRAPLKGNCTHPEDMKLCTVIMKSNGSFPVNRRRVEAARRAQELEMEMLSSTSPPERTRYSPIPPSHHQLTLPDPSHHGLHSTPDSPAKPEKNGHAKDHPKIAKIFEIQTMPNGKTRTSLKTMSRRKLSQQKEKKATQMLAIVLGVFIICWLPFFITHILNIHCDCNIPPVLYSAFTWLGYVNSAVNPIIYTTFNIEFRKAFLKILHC
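DiscoveRx PathHunter D2 beta-arrestin cells (2,100/well) attached overnight, then compound-stimulated 90 min at 37 C in HBSS/10 mM HEPES/0.1% Tween-20 buffer; beta-galactosidase complementation read by luminescence after 1 h at ambient temperature. Dopamine 57 uM final (EC100) as control.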
D2 antag = HTS Assay for Allosteric Antagonists of the Human D2 Dopamine Receptor: Primary Screen for Antagonists | inhibition, % at 10 µM | HEK293 TREx D2 cells, calcium flux, dopamine EC80 | AID 485344, 2010 | 340,000 compounds, 2% hits; in the data active = inhibition above about 30%; inactive = below that, where a call was filed; also: 0% is about no effect
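Cells plated overnight at 30 C with tetracycline; no-wash calcium dye, 30–90 min RT; 10 s baseline; compound pinned; 180 s read; EC80 dopamine added; another 180 s read.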
D2 PAM-1 = HTS Assay for Positive Allosteric Modulators of the Human D2 Dopamine Receptor: Primary Screen for Potentiators; D(2) dopamine receptor (Homo sapiens), P14416; potentiation, % at 10 µM; HEK293 T-REx D2, calcium flux, EC20 dopamine potentiation; AID 485347, 2010; 340,000 compounds, 0.34% hits;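 active = potentiation over 3 SD above the plate norm, cut at about 30% in these data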; also: 0% is about no effect
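Potentiation of an EC20 dopamine calcium response measured kinetically over 180 s, after a preceding 180 s compound-only read flagging agonists. Cells: inducible Hek293 Trex D2 line, 4000/well, cultured overnight at 30 C before dye loading.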
D2 PAM-2 = Beta-Arrestin HTS for Positive Allosteric Modulators of the Human D2 Dopamine Receptor: Potentiators; DiscoveRx D2 beta-arrestin cells, luminescence, 90 min; 100% = 57 uM dopamine signal; potentiation, % (test concentration not listed); 360,000 compounds, 0.23% hits; AID 624464, 2012; in the data active = potentiation above about 50%; inconclusive = mostly about 30% to 49%
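PathHunter beta-arrestin assay in DiscoveRx D2 cells. Compounds were added with an EC20 of dopamine (50 nM final) for 90 min at 37 deg C. Luminescence was read 1 h after detection reagent, with 57 uM dopamine as the EC100 control.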
D2 ag-2 = HTS Assay for Allosteric Agonists of the Human D2 Dopamine Receptor: Primary Screen for Agonists; activation, % at 2 µM; HEK293 T-REx D2 cells, calcium flux agonist mode; 340,000 compounds, 0.53% hits; AID 485358, 2010; D(2) dopamine receptor (Homo sapiens), P14416;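 active = activation over 3 SD above normal in the single-dose calcium agonist read, cut at about 30% in these data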; also: 0% is about no effect
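Tetracycline-induced HEK293 Trex cells with D2 receptor force-coupled to calcium signaling, plated overnight at 30 C and loaded with no-wash calcium dye. Calcium flux read kinetically for 180 s after compound addition; responses flag agonists.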
D3 arrestin ag = qHTS of D3 Dopamine Receptor Agonist: D3 Dopamine Receptor B-arrestin Agonist Confirmatory Assay; 2,300 compounds, 4% hits; AID 720506, 2013; DiscoveRx D3 beta-arrestin cells, luminescence, 90 min; Potency, µM (top dose mostly 76.9 µM), inactives show at the top dose activation, usual class: activators; shares compounds with D2 ag-2;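 also: potency is read from the fitted curve at half-maximal effect; 100% = dopamine control response; nearly all actives have a fitted effect of over 70% in size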
D2 ag-3 = qHTS of D3 Dopamine Receptor Agonist: D2 Dopamine Receptor B-arrestin Agonist Counterscreen. shares compounds with D2 ag-2. DiscoveRx PathHunter D2 beta-arrestin, luminescence, 90 min; response scale: percent relative to full dopamine signal. Potency, µM (series often up to 76.9 µM), inactives show top-dose activation, actives largely listed as activators. 2,300 compounds, 5.9% hits. AID 720507, 2013; also: potency is read from the fitted curve at half-maximal effect; % of control where 0% means no effect; nearly all actives have a fitted effect of over 70% in size
* hit, by the source's call; u = inconclusive; x = no result given. Most compounds without a hit are left out; they make up all but 2.4% or so of the library. Unless noted, calls follow the shape of the dose curve; as a rule, active = well fitted activation curve with a large enough effect; inconclusive = small, poorly fitted or top-dose-only effect; inactive = flat fitted curve, though single readings scatter.

SMILES | D2 ag-1 | D2 antag | D2 PAM-1 | D2 PAM-2 | D2 ag-2 | D3 arrestin ag | D2 ag-3
COc1cc(OC)c(NC(=O)Cn2c(=O)nc(-c3ccccc3)c3ccccc32)cc1Cl | x | x | -2 | x | 0 | x | x
Cc1ccc(NC(=O)c2cnn3c(C(F)F)cc(-c4ccccc4)nc23)cc1F | x | x | 9 | x | x | x | x
N#CCN=C(c1ccccc1)c1ccccc1 | -8 | 20 | -8 | -8 | 0 | -10% | -3%
CC(=O)OCC1=C[C@@H]2OC(=O)C3=CO[C@@H](O[C@@H]4O[C@H](CO)[C@@H](O)[C@H](O)[C@H]4O)[C@H]1[C@@H]32 | -2 | 4 | 1 | -5 | 0 | 1% | -3%
C=CC[n+]1c(-c2ccc(C)cc2)csc1Nc1c(C)n(C)n(-c2ccccc2)c1=O | -1 | x | x | -14 | x | -11% | 11%
CCN(CC)CCn1c2c(c(SCC(=O)Nc3cccc(C(F)(F)F)c3)nc1=O)CCC2 | x | x | -4 | x | -1 | x | x
CSc1ccc(CCNC(=O)CCc2c(C)nc3c4cccnc4nn3c2C)cc1 | x | x | 14 | x | 0 | x | x
O=C(NC1CCCC1)C1CCC(CNS(=O)(=O)c2ccc(F)cc2)CC1 (stereo not given) | -2 | 15 | 7 | -2 | -1 | -9% | 0%
Cc1ccc(-n2cnnn2)c2cccnc12 | 0 | 13 | 4 | -8 | 0 | x | x
O=C(NCc1ccccc1)c1cc(-c2cccs2)on1 | 0 | x | x | -10 | x | x | x
CC(=O)CCc1ccc(OCC(O)CNCCOc2ccc(C)cc2)cc1 (stereo not given) | 6 | 61* | -26 | -7 | 66* | u | u
O=C(Cn1nc(CNc2ccc(Cl)cc2)[n+]2c1CCCCC2)c1ccccc1 | -3 | 7 | -14 | -11 | -1 | x | x
COc1ccc(C2NC(=O)NC(C)=C2C(=O)OCc2ccccc2)cc1 (stereo not given) | 8 | 4 | 4 | 5 | -2 | x | x
O=c1[nH]cc(NCCc2ccccc2)c(=O)[nH]1 | 0 | -19 | -14 | -3 | 38* | 11% | 13%
O=C(c1ccc(Cl)cc1)N1CCN(CCOc2ccccc2)CC1 | u | 76* | -22 | -2 | 74* | 0.1µM* | 25µM*
O/N=C1\CCCc2ccccc21 | 2 | -12 | 4 | -3 | 0 | x | x
COc1ccc(CCn2c(=O)c3cccnc3n(CC(=O)Nc3ccc(C)cc3C)c2=O)cc1OC | x | x | 4 | x | x | x | x
Nc1nonc1-n1nnc(C(=O)N/N=C/c2ccc(F)cc2)c1-c1ccc2c(c1)OCO2 | -5 | x | x | -3 | x | 3% | -3%
CCOC(=O)Cc1ccc(NC(=O)N2CCC(CN3CCCCCC3)CC2)cc1 | x | x | 3 | x | 0 | x | x
CCOC(=O)Cc1ccc(NC(=O)N2CCOc3ccc(C)cc32)cc1 | x | x | 10 | x | 1 | x | x
COc1ccc(N2CC3=C(C2=O)C(c2ccc(O)c(OC)c2)NC(=O)N3C)cc1 (stereo not given) | x | x | -6 | x | 0 | x | x
CCOC(=O)C1CCCN(S(=O)(=O)c2cc3c4c(c2)CCN4C(=O)CC3)C1 (stereo not given) | u | -6 | 16 | -2 | 0 | x | x
Cc1[nH]nc2nc(SCC(=O)NCCC3=CCCCC3)n(-c3ccc(Br)cc3)c(=N)c12 | 7 | -16 | -24 | -1 | 41* | 9% | 0%
